Here are results for 9 compounds from paper PMC5540273 (PLoS ONE, 2017).

Test systems include MYLK4; MYLK; MYO3A; MYO3B; NDR2; NEK10; NEK11; NEK1; NEK2; NEK3; NEK4; NEK5; NEK6; NEK7; NEK9; NLK.
Common to all, as to settings: concentration: 1 μM, replicates: in singlicate; n = 1
The next test concerns T1, NDR1.
T1 construct: gene STK38

The next test concerns T2, NIK.
T2 construct: gene MAP3K14

In a further test the test system is T3, NIM1.
T3 construct: gene MGC42105

Another test concerns T4, OSR1.
T4 construct: gene OXSR1
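Also: KINOMEscan kinase panel screen.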

Turning to `CC(C)(C)OC(=O)NC1CCCN(c2cc(-c3ccc4c(N)n[nH]c4c3)nc(N)n2)C1` (stereo not drawn) [GSK2286096], the “%Inh” value was determined as 0% with MYLK4; 0% in the test with MYLK; 0% in the test with MYO3A; 0% in the test with MYO3B; 21% in the test on NDR1; 0% with NDR2. Moreover, the “%Inh” value in the test with NEK10 turned out to be 0%; in the test on NEK11 it was 0%; with NEK1 it was 0%; with NEK2, 7%; with NEK3, 3%; with NEK4, 13%. The “%Inh” value in the test on NEK5 is reported as 2%; with NEK6, 0%; in the test on NEK7, 0%; with NEK9, 2%; in the test on NIK, 0%; in the test with NIM1, 9%. The “%Inh” value in the test with NLK was determined as 27%; in the test on OSR1, 0%.

For the compound `Fc1ccc(-c2ncn(CCCNCc3ccccc3)c2-c2ccncc2)cc1`, the “%Inh” value with MYLK4 is recorded as 0%; in the test on MYLK, 13%; with MYO3A, 7%; in the test with MYO3B it was 22%; in the test on NDR1, 0%; in the test on NDR2, 19%. The “%Inh” value with NEK10 was determined as 34%; in the test with NEK11, 19%; in the test with NEK1, 0%; in the test on NEK2, 0%; with NEK3 it was 31%; in the test with NEK4 it was 7%. Moreover, the “%Inh” value in the test on NEK5 is 6%; in the test on NEK6, 12%; in the test on NEK7, 0%; in the test on NEK9, 0%; in the test on NIK, 12%; in the test with NIM1, 15%. Besides, the “%Inh” value came out at 13% with NLK and 19% in the test on OSR1.

As for `CC(=O)Nc1n[nH]c2ncc(-c3ccccc3)cc12` [SB-548492], the “%Inh” value in the test on MYLK4 is 28%; in the test on MYLK, 23%; in the test on MYO3A, 25%; with MYO3B, 0%; in the test on NDR1, 8%; in the test with NDR2, 17%. The “%Inh” value with NEK10 amounted to 0%; with NEK11, 18%; in the test on NEK1 it was 0%; in the test with NEK2 it was 9%; in the test on NEK3, 20%; in the test on NEK4, 25%. The “%Inh” value in the test with NEK5 was 5%; with NEK6 it was 8%; with NEK7, 19%; with NEK9 it was 7%; in the test with NIK, 3%; in the test with NIM1 it was 100%. The “%Inh” value in the test with NLK is given as 24%; with OSR1, 9%.

On to `FC(F)(F)c1ccc(-c2cc(-c3c[nH]nc3-c3ccccn3)ccn2)cc1` [GW599550], for which the “%Inh” value in the test with MYLK4 worked out at 1%; with MYLK, 21%; in the test with MYO3A it was 27%; in the test on MYO3B it was 0%; with NDR1, 22%; in the test on NDR2, 9%. Moreover, the “%Inh” value in the test on NEK10 is 17%; in the test with NEK11 it was 24%; with NEK1 it was 9%; with NEK2, 1%; in the test with NEK3, 4%; in the test with NEK4 it was 0%. Besides, the “%Inh” value in the test on NEK5 is 0%; in the test with NEK6 it was 0%; with NEK7 it was 6%; with NEK9, 52%; in the test on NIK it was 0%; in the test with NIM1, 11%. Also, the “%Inh” value was 22% with NLK and 0% with OSR1.

For the compound `COc1ccc(NC(=O)Nc2ccc(C)c(-c3ccc(C(=O)Nc4ccncc4)cc3)c2)cc1` [GSK1398475], the “%Inh” value is recorded as 0% with MYLK4; 0% with MYLK; 1% in the test on MYO3A; 0% with MYO3B; 17% with NDR1; 0% in the test on NDR2. The “%Inh” value is listed as 0% in the test on NEK10; 0% with NEK11; 0% with NEK1; 0% with NEK2; 10% with NEK3; 0% in the test with NEK4. Moreover, the “%Inh” value with NEK5 was 8%; in the test with NEK6, 0%; with NEK7, 0%; in the test with NEK9, 0%; with NIK, 0%; in the test with NIM1, 0%. For the same compound, the “%Inh” value in the test on NLK is 43%; in the test on OSR1 it was 0%.

Take `Clc1cc(Nc2ncnc3cc[nH]c23)ccc1OCc1ccccn1`: the “%Inh” value is given as 9% in the test on MYLK4; 17% in the test with MYLK; 24% in the test with MYO3A; 20% in the test with MYO3B; 14% in the test with NDR1; 0% in the test with NDR2. Also, the “%Inh” value in the test with NEK10 is 0%; in the test with NEK11, 0%; in the test on NEK1, 5%; with NEK2, 0%; in the test on NEK3, 22%; in the test with NEK4, 6%. In addition, the “%Inh” value in the test with NEK5 came to 0%; in the test with NEK6 it was 16%; in the test with NEK7, 0%; with NEK9 it was 7%; in the test on NIK, 0%; in the test with NIM1, 35%. The “%Inh” value stood at 0% with NLK and 2% in the test with OSR1.

As for `Cn1ccc2ncnc(Oc3ccc(NC(=O)Nc4cccnc4)c(Cl)c3)c21`, the “%Inh” value amounted to 0% in the test with MYLK4; 0% in the test on MYLK; 0% in the test on MYO3A; 1% with MYO3B; 0% with NDR1; 14% in the test with NDR2. In addition, the “%Inh” value in the test on NEK10 turned out to be 0%; in the test with NEK11, 0%; with NEK1, 0%; with NEK2, 0%; with NEK3, 9%; in the test with NEK4, 0%. Besides, the “%Inh” value is reported as 0% in the test with NEK5; 8% in the test on NEK6; 0% in the test on NEK7; 3% in the test with NEK9; 0% with NIK; 0% with NIM1. Besides, the “%Inh” value in the test on NLK was 0%; in the test on OSR1, 7%.

Take `Cl.Fc1ccccc1COc1ccc(Nc2ncnc3ccc(-c4nnc(C(F)(F)F)o4)cc23)cc1Cl` [GW424170]: the “%Inh” value in the test with MYLK4 stood at 0%; in the test with MYLK it was 0%; in the test on MYO3A, 0%; in the test on MYO3B, 0%; with NDR1 it was 0%; in the test with NDR2, 16%. Besides, the “%Inh” value in the test on NEK10, with NEK11, with NEK1, in the test with NEK2, in the test on NEK3 and with NEK4 was 0% in each case. For the same compound, the “%Inh” value in the test on NEK5 is 4%; in the test on NEK6, 0%; in the test on NEK7 it was 0%; in the test on NEK9, 0%; in the test on NIK, 10%; in the test with NIM1 it was 0%. Besides, the “%Inh” value in the test on NLK and with OSR1 was 0% throughout.

For `O=C(c1ccc(-c2cc(-c3c[nH]nc3-c3ccccn3)ccn2)cc1)N1CCCC1` [GW792479], the “%Inh” value worked out at 4% in the test with MYLK4; 31% with MYLK; 9% with MYO3A; 16% in the test on MYO3B; 21% in the test with NDR1; 3% with NDR2. Besides, the “%Inh” value with NEK10 is recorded as 18%; in the test on NEK11, 0%; in the test with NEK1, 0%; in the test on NEK2 it was 3%; in the test on NEK3, 35%; with NEK4, 0%. The “%Inh” value in the test on NEK5 was determined as 0%; in the test with NEK6, 28%; in the test on NEK7 it was 0%; in the test with NEK9 it was 0%; with NIK, 0%; with NIM1 it was 4%. In addition, the “%Inh” value in the test on NLK and in the test on OSR1 was 0% throughout.
